Laboratory results published in PubChem BioAssay (NCI).
The panel holds about 83,000 compounds, 20% with a hit somewhere; the sample as a whole holds those more often.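 Method: cells in 96-well plates; compound added at one concentration; 48 h incubation; percent growth measured; values under 10 scored active.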 The source made the active and inactive calls.

How the values were obtained:
Experiment in all cases: NCI-60 one-dose screen, 48 h (100 = growth as untreated, 0 = no growth, -100 = all killed)
Conditions in all cases: 10 µM unless noted
[1] = tested on: NCI-H23 lung
[2] = tested on: NCI-H226 lung
[3] = tested on: NCI-H322M lung
[4] = tested on: HOP-62 NSCLC
[5] = tested on: NCI-H460 lung
[6] = tested on: HOP-92 NSCLC
[7] = tested on: NCI-H522 lung
[8] = tested on: A549/ATCC NSCLC
[9] = tested on: 786-0 renal
[10] = tested on: COLO 205 colon
[11] = tested on: DU-145 prostate
[12] = tested on: K-562 leukemia
[13] = tested on: MALME-3M melanoma
[14] = tested on: MDA-MB-231 breast
[15] = tested on: RXF 393 renal
[16] = tested on: SF-268 CNS
[17] = tested on: SF-295 CNS
[18] = tested on: SF-539 CNS
[19] = tested on: UACC-257 melanoma
[20] = tested on: M14 melanoma

Measured: growth

C#CCNC(=O)c1cccc2c1cc(C)n2-c1nc2c(c(NCc3ccccc3)n1)CCCC2
active: [1] -42.8% | [2] -67.1% | [3] -4.53% | [4] -6.14% | [5] -30.8% | [6] -61% | [7] -25.8% | [8] -29.5% | [9] -48.4% | [10] -46.4% | [11] 5.22% | [12] 6.56% | [13] -59% | [14] -69.7% | [15] -68.1% | [16] -23.6% | [17] -68.2% | [18] -23.4% | [19] -30.5% | [20] -39.2%

COc1ccc(/C=C(\C#N)n2nc3cccc(F)c3n2)cc1
inactive: [1] 101% | [2] 96.9% | [3] 98.6% | [4] 105% | [5] 106% | [6] 96.1% | [7] 93% | [8] 98.1% | [9] 96.6% | [10] 115% | [11] 103% | [12] 82.8% | [13] 100% | [14] 112% | [15] 104% | [16] 104% | [17] 99.9% | [18] 101% | [19] 95.5% | [20] 105%

COc1cc2nc(-c3ccc(C(F)(F)F)cc3)cc(OCCCN3CCOCC3)c2cc1OC
inactive: [1] 56.5% | [3] 57.2% | [4] 51.9% | [5] 18.5% | [6] 11.2% | [7] 14.6% | [8] 29% | [9] 21.5% | [10] 20% | [11] 41.5% | [12] 11.5% | [13] 45.2% | [14] 22.1% | [15] 14.5% | [16] 56.1% | [18] 46%
active: [2] -10.5% | [17] -50.1% | [19] -16.2% | [20] -56%

S=c1cc(S)c2cc(Br)ccc2[nH]1
inactive: [1] 81.5% | [2] 83.9% | [3] 91.1% | [4] 85.9% | [5] 99.4% | [6] 88.5% | [7] 68.1% | [8] 89.5% | [9] 104% | [10] 98.8% | [11] 105% | [12] 94.9% | [13] 98.4% | [14] 81.5% | [15] 111% | [16] 99% | [17] 100% | [18] 97.7% | [19] 87.1% | [20] 90%

Cc1ccc(-n2nc3c(c(C#N)c2=O)CC(c2ccccc2[N+](=O)[O-])C([N+](=O)[O-])=C3O)cc1 (stereo unspecified)
inactive: [1] 93.2% | [2] 92.1% | [3] 88% | [4] 84.6% | [5] 95.4% | [6] 88.5% | [7] 89.4% | [8] 90.1% | [9] 82.7% | [10] 101% | [11] 79.8% | [13] 79.5% | [14] 70.7% | [15] 81.9% | [16] 85.7% | [17] 105% | [18] 96.9% | [19] 93.8%

CNCCOc1nc2c3cnccc3cc(-c3cc(OC)c(OC)c(OC)c3)c2c2ccncc12
active: [1] -49.1% | [2] -42.5% | [3] -4.74% | [4] -39% | [5] -46.8% | [6] -20.8% | [7] -62.7% | [8] -8.59% | [9] -96.7% | [10] -61.2% | [11] -13.7% | [13] -80.2% | [14] -9.1% | [15] -85.7% | [16] -9.41% | [17] -20.7% | [18] -59.5% | [19] -43.1%

O=S(=O)(NCCNc1nccc(-c2c(-c3cccc(F)c3)nc3sccn23)n1)c1ccc(Br)cc1
inactive: [1] 72.6% | [2] 41.2% | [3] 61% | [4] 83.3% | [5] 27.8% | [6] 76.7% | [7] 62.6% | [8] 34.1% | [9] 50.6% | [10] 36.4% | [11] 52.5% | [12] 38.7% | [13] 71.1% | [14] 69.7% | [15] 72.7% | [16] 53% | [17] 58.7% | [18] 76.4% | [19] 82% | [20] 52.3%

CCN1C(=O)N(CC)C2Nn3c(s/c(=C\c4ccc(OC)cc4)c3=O)=NC21 (stereo unspecified)
inactive: [1] 76.3% | [2] 85.1% | [3] 82.6% | [4] 55.8% | [5] 32.2% | [6] 75.4% | [7] 12.2% | [8] 50.7% | [9] 34.6% | [10] 31.7% | [11] 67.3% | [13] 54.1% | [14] 61.4% | [15] 56.2% | [16] 63.1% | [17] 44.1% | [18] 42.9% | [19] 45%

CCN1CCN(CCNc2nccc(-c3c(-c4cccc(OC)c4)nc4occn34)n2)S1(=O)=O
active: [12] 7.02% | [13] 6.12%
inactive: [1] 105% | [2] 92.2% | [3] 111% | [4] 129% | [5] 96.7% | [6] 84.5% | [7] 89.5% | [8] 101% | [9] 113% | [10] 42.6% | [11] 104% | [14] 87.7% | [15] 94.4% | [16] 102% | [17] 101% | [18] 104% | [19] 52.7% | [20] 40%

CCN1Cc2nc3sc(C)c(C)c3c(=O)n2C=C1C
active: [6] -14.7%
inactive: [1] 46.8% | [2] 77.8% | [3] 69% | [4] 32.6% | [5] 115% | [7] 38.5% | [8] 86.8% | [9] 16.8% | [10] 111% | [11] 61.8% | [13] 79% | [14] 58.3% | [15] 45.8% | [16] 101% | [17] 81% | [18] 70% | [19] 69.3%

N#Cc1c(NC(=O)NCc2ccccc2)sc2c1CCCCC2
active: [5] 0.445% | [10] 2.15% | [11] 3.54% | [15] -3.29% | [18] -5.27%
inactive: [1] 37.5% | [2] 22.5% | [3] 44.9% | [4] 34.2% | [6] 44.8% | [7] 12.1% | [8] 25.5% | [9] 26.3% | [12] 12.7% | [13] 44.7% | [14] 10.7% | [16] 41% | [17] 19.9% | [19] 61.6% | [20] 10.9%

CCCCOc1ccc(/C(C)=N/Nc2cc(C)nc3ccc(Br)cc23)cc1
inactive: [1] 90.7% | [2] 89.6% | [3] 103% | [4] 88.7% | [5] 14.2% | [6] 78.4% | [7] 96.9% | [8] 92.5% | [9] 95.1% | [10] 26.5% | [11] 96.3% | [12] 15.7% | [13] 145% | [14] 81.3% | [15] 94.3% | [16] 96.3% | [17] 76.2% | [18] 98.7% | [19] 114% | [20] 104%

C[C@H]1[C@H]2[C@H]3CC[C@@H]4[C@@]5(C)CC[C@H](O)C(C)(C)[C@@H]5CC[C@@]4(C)[C@]3(C)CC[C@]23CO[C@]1(C)[C@@H](C(=O)/C=C\c1ccco1)C3
active: [10] -2.3% | [13] -11.3% | [19] -8.91%
inactive: [1] 98.5% | [2] 99.7% | [3] 88.3% | [4] 104% | [5] 109% | [6] 65.4% | [7] 87.8% | [8] 104% | [9] 104% | [11] 102% | [14] 82.9% | [15] 110% | [16] 96.3% | [17] 110% | [18] 99.7%

Cc1nn(-c2ccccc2)c(Cl)c1/C=N\N=c1/sc2ccccc2n1C
inactive: [1] 100% | [2] 105% | [3] 97.5% | [4] 93.1% | [5] 107% | [6] 84.5% | [7] 97.7% | [8] 85.1% | [9] 92.6% | [10] 109% | [11] 108% | [13] 112% | [14] 93.2% | [15] 109% | [16] 101% | [17] 109% | [18] 97.5% | [19] 97.1%

COC(=O)CNC(=O)[C@]12CCC(C)(C)C[C@H]1C1=CC[C@@H]3[C@@]4(C)Cc5c([nH]c6ccccc56)C(C)(C)[C@@H]4CC[C@@]3(C)[C@]1(C)CC2
inactive: [1] 92.9% | [2] 83.5% | [3] 91.6% | [4] 87.8% | [5] 87.7% | [6] 101% | [7] 80.5% | [8] 50.4% | [9] 91.6% | [10] 87% | [11] 97.6% | [12] 59.3% | [13] 92.2% | [14] 93.9% | [15] 94.2% | [16] 84.4% | [17] 84.7% | [18] 102% | [19] 78.8% | [20] 104%

O=C(/C(=C\c1ccc([N+](=O)[O-])cc1)S(=O)Cc1ccc(Cl)cc1)c1ccc(Cl)cc1 (stereo unspecified)
inactive: [1] 84.5% | [2] 92.9% | [3] 89.5% | [4] 96.1% | [5] 76.3% | [6] 83.6% | [7] 37.5% | [8] 93.8% | [9] 32.1% | [10] 74.7% | [11] 77.7% | [13] 92.7% | [14] 76.2% | [15] 52.4% | [16] 64% | [17] 90.5% | [18] 99.1% | [19] 100%
